For one assay, the target named is POU1 (OCT1 POU domain) (human, UniProt P14859 260-458). The assay can be described thus: EMSA-SELEX-seq; no BOB1; 20 mM Tris-HCl pH 7.6, 140 mM NaCl, 10% glycerol, 0.5 mM EDTA, 0.05% Triton X-100, 0.1 mg/mL BSA, 0.1 mg/mL poly(dI-dC), 5 mM DTT, room temperature, 20 min; high values mean tight binding. Particulars: protein: recombinant; dsDNA, one strand shown. In outline: (§1)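 A double-stranded random 35-nt library (300 ng, PCR-amplified) was incubated with 30 ng tagged POU-domain protein, with or without 28 ng coactivator protein, in 20 μL Tris–HCl pH 7.6 binding buffer for 20 min at RT. The proteins had been expressed in E. coli BL21, purified under denaturing conditions and renatured. Complex bands from native 6% PAGE were eluted and PCR-amplified over four rounds, then sequenced on Illumina. For binding preference, the percentage of sequenced 8-mers matching a motif pattern was calculated.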
POU1 (OCT1 POU domain), sequence (P14859 260-458): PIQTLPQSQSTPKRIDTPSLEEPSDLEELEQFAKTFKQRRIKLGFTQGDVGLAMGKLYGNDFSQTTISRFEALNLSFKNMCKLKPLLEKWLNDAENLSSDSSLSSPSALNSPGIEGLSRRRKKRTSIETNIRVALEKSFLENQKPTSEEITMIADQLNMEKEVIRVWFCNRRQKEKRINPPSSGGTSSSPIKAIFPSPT

The target of another assay is T1, POU2 (OCT2 POU domain) (human, UniProt P09086 175-386).
T1 sequence: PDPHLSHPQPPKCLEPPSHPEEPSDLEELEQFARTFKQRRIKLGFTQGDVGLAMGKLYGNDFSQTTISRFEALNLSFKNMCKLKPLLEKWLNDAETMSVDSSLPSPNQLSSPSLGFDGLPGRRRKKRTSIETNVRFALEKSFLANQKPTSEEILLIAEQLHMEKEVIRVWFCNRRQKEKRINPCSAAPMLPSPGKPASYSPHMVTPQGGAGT
The assay is described as above. Particulars: protein: recombinant; dsDNA, one strand shown. Put shortly: as §1

The target of assay [1] is POU1 (OCT1 POU domain);BOB1 (OBF1, OCA-B) (human;human, UniProt P14859;Q16633 260-458;1-256, |). The assay can be described thus: EMSA-SELEX-seq; with BOB1 (ternary complex band); 20 mM Tris-HCl pH 7.6, 140 mM NaCl, 10% glycerol, 0.5 mM EDTA, 0.05% Triton X-100, 0.1 mg/mL BSA, 0.1 mg/mL poly(dI-dC), 5 mM DTT, room temperature, 20 min; high values mean tight binding. Particulars: protein: recombinant;recombinant; copies: 1;1; dsDNA, one strand shown. Put shortly: as §1

Assay [2] deals with T2, POU2 (OCT2 POU domain);BOB1 (OBF1, OCA-B) (human;human, UniProt P09086;Q16633 175-386;1-256, |).
T2 sequence 1: T1 sequence
T2 sequence 2: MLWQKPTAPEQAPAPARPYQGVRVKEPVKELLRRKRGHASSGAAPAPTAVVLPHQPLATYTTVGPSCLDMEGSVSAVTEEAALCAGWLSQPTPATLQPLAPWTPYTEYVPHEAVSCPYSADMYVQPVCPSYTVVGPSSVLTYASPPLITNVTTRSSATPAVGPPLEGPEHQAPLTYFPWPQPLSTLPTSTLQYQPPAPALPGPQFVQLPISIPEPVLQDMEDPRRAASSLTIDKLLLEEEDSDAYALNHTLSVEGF
The description is as above. Particulars: protein: recombinant;recombinant; copies: 1;1; dsDNA, one strand shown. In outline: as §1

For the sequence AGAGAAAG, the binding signal was 0.0442 % of ANNNNAAN 8-mers with POU1 (OCT1 POU domain), 0.0501 % of ANNNNAAN 8-mers with POU2 (OCT2 POU domain), 0.0375 % of ANNNNAAN 8-mers in assay [1] and 0.038 % of ANNNNAAN 8-mers in assay [2].

Regarding ACGAAAAA, the binding signal with POU1 (OCT1 POU domain) is 0.0431 % of ANNNNAAN 8-mers; with POU2 (OCT2 POU domain), 0.0409 % of ANNNNAAN 8-mers; in assay [1], 0.0578 % of ANNNNAAN 8-mers; in assay [2], 0.0355 % of ANNNNAAN 8-mers.

ACTGTAAG: the binding signal is 0.0225 % of ANNNNAAN 8-mers in the assay with POU1 (OCT1 POU domain), 0.027 % of ANNNNAAN 8-mers with POU2 (OCT2 POU domain), 0.0265 % of ANNNNAAN 8-mers in assay [1] and 0.0264 % of ANNNNAAN 8-mers in assay [2].

Turning to ATTTCAAC, the binding signal in the assay with POU1 (OCT1 POU domain) is 0.0416 % of ANNNNAAN 8-mers; in the assay with POU2 (OCT2 POU domain) it was 0.0414 % of ANNNNAAN 8-mers; in assay [1], 0.041 % of ANNNNAAN 8-mers; in assay [2] it was 0.0429 % of ANNNNAAN 8-mers.

In the case of ATGGTAAC, the binding signal with POU1 (OCT1 POU domain) is 0.0454 % of ANNNNAAN 8-mers; in the assay with POU2 (OCT2 POU domain) it was 0.0621 % of ANNNNAAN 8-mers; in assay [1], 0.0316 % of ANNNNAAN 8-mers; in assay [2], 0.0429 % of ANNNNAAN 8-mers.

Take AGGTTAAA: the binding signal with POU1 (OCT1 POU domain) is 0.0545 % of ANNNNAAN 8-mers; with POU2 (OCT2 POU domain), 0.0731 % of ANNNNAAN 8-mers; in assay [1], 0.0578 % of ANNNNAAN 8-mers; in assay [2], 0.052 % of ANNNNAAN 8-mers.

As for ACCTTAAT, the binding signal is 0.0629 % of ANNNNAAN 8-mers with POU1 (OCT1 POU domain), 0.0679 % of ANNNNAAN 8-mers with POU2 (OCT2 POU domain), 0.0418 % of ANNNNAAN 8-mers in assay [1] and 0.0545 % of ANNNNAAN 8-mers in assay [2].

ATCGTAAG: the binding signal with POU1 (OCT1 POU domain) was 0.0343 % of ANNNNAAN 8-mers; with POU2 (OCT2 POU domain) it was 0.0449 % of ANNNNAAN 8-mers; in assay [1], 0.0379 % of ANNNNAAN 8-mers; in assay [2], 0.0388 % of ANNNNAAN 8-mers.

As to AATTAAAG, the binding signal was 0.187 % of ANNNNAAN 8-mers with POU1 (OCT1 POU domain), 0.22 % of ANNNNAAN 8-mers with POU2 (OCT2 POU domain), 0.112 % of ANNNNAAN 8-mers in assay [1] and 0.121 % of ANNNNAAN 8-mers in assay [2].

With ACACAAAT, the binding signal in the assay with POU1 (OCT1 POU domain) was 0.116 % of ANNNNAAN 8-mers; with POU2 (OCT2 POU domain), 0.0857 % of ANNNNAAN 8-mers; in assay [1], 0.175 % of ANNNNAAN 8-mers; in assay [2], 0.0916 % of ANNNNAAN 8-mers.

As to ATGCAAAG, the binding signal in the assay with POU1 (OCT1 POU domain) was 1.06 % of ANNNNAAN 8-mers; with POU2 (OCT2 POU domain) it was 0.831 % of ANNNNAAN 8-mers; in assay [1], 2.22 % of ANNNNAAN 8-mers; in assay [2], 2.27 % of ANNNNAAN 8-mers.

For AACTAAAT, the binding signal is 0.0778 % of ANNNNAAN 8-mers with POU1 (OCT1 POU domain), 0.0811 % of ANNNNAAN 8-mers in the assay with POU2 (OCT2 POU domain), 0.0667 % of ANNNNAAN 8-mers in assay [1] and 0.0594 % of ANNNNAAN 8-mers in assay [2].

Consider ACAGTAAT, for which the binding signal in the assay with POU1 (OCT1 POU domain) is 0.0614 % of ANNNNAAN 8-mers; with POU2 (OCT2 POU domain) it was 0.0725 % of ANNNNAAN 8-mers; in assay [1], 0.0406 % of ANNNNAAN 8-mers; in assay [2] it was 0.0553 % of ANNNNAAN 8-mers.

With ATGCGAAT, the binding signal was 0.124 % of ANNNNAAN 8-mers with POU1 (OCT1 POU domain), 0.165 % of ANNNNAAN 8-mers in the assay with POU2 (OCT2 POU domain), 0.0901 % of ANNNNAAN 8-mers in assay [1] and 0.128 % of ANNNNAAN 8-mers in assay [2].

For AGTTTAAC, the binding signal was 0.04 % of ANNNNAAN 8-mers in the assay with POU1 (OCT1 POU domain), 0.0449 % of ANNNNAAN 8-mers with POU2 (OCT2 POU domain), 0.0375 % of ANNNNAAN 8-mers in assay [1] and 0.033 % of ANNNNAAN 8-mers in assay [2].

In the case of AGCGAAAG, the binding signal in the assay with POU1 (OCT1 POU domain) is 0.0248 % of ANNNNAAN 8-mers; with POU2 (OCT2 POU domain) it was 0.0242 % of ANNNNAAN 8-mers; in assay [1] it was 0.0332 % of ANNNNAAN 8-mers; in assay [2], 0.0239 % of ANNNNAAN 8-mers.

With AACAGAAC, the binding signal was 0.0183 % of ANNNNAAN 8-mers with POU1 (OCT1 POU domain), 0.0242 % of ANNNNAAN 8-mers in the assay with POU2 (OCT2 POU domain), 0.018 % of ANNNNAAN 8-mers in assay [1] and 0.0231 % of ANNNNAAN 8-mers in assay [2].

As to ACGTGAAT, the binding signal in the assay with POU1 (OCT1 POU domain) is 0.0732 % of ANNNNAAN 8-mers; in the assay with POU2 (OCT2 POU domain), 0.107 % of ANNNNAAN 8-mers; in assay [1] it was 0.0558 % of ANNNNAAN 8-mers; in assay [2], 0.0784 % of ANNNNAAN 8-mers.

Take AGAGTAAA: the binding signal with POU1 (OCT1 POU domain) was 0.0564 % of ANNNNAAN 8-mers; with POU2 (OCT2 POU domain), 0.0386 % of ANNNNAAN 8-mers; in assay [1], 0.0605 % of ANNNNAAN 8-mers; in assay [2] it was 0.0512 % of ANNNNAAN 8-mers.

Take AGACAAAT: the binding signal with POU1 (OCT1 POU domain) was 0.114 % of ANNNNAAN 8-mers; with POU2 (OCT2 POU domain) it was 0.0748 % of ANNNNAAN 8-mers; in assay [1], 0.187 % of ANNNNAAN 8-mers; in assay [2], 0.105 % of ANNNNAAN 8-mers.

AATCGAAA: the binding signal was 0.0622 % of ANNNNAAN 8-mers with POU1 (OCT1 POU domain), 0.0512 % of ANNNNAAN 8-mers with POU2 (OCT2 POU domain), 0.0613 % of ANNNNAAN 8-mers in assay [1] and 0.0438 % of ANNNNAAN 8-mers in assay [2].

Regarding ATTCTAAC, the binding signal with POU1 (OCT1 POU domain) was 0.0503 % of ANNNNAAN 8-mers; with POU2 (OCT2 POU domain), 0.0495 % of ANNNNAAN 8-mers; in assay [1] it was 0.0328 % of ANNNNAAN 8-mers; in assay [2] it was 0.0322 % of ANNNNAAN 8-mers.

On to AAAATAAT, for which the binding signal with POU1 (OCT1 POU domain) is 0.178 % of ANNNNAAN 8-mers; with POU2 (OCT2 POU domain), 0.212 % of ANNNNAAN 8-mers; in assay [1], 0.153 % of ANNNNAAN 8-mers; in assay [2], 0.155 % of ANNNNAAN 8-mers.

For AGCATAAC, the binding signal is 0.082 % of ANNNNAAN 8-mers with POU1 (OCT1 POU domain), 0.099 % of ANNNNAAN 8-mers with POU2 (OCT2 POU domain), 0.0207 % of ANNNNAAN 8-mers in assay [1] and 0.038 % of ANNNNAAN 8-mers in assay [2].

With ATCACAAG, the binding signal in the assay with POU1 (OCT1 POU domain) was 0.0225 % of ANNNNAAN 8-mers; with POU2 (OCT2 POU domain), 0.0334 % of ANNNNAAN 8-mers; in assay [1], 0.0328 % of ANNNNAAN 8-mers; in assay [2] it was 0.0446 % of ANNNNAAN 8-mers.

In the case of AGATGAAC, the binding signal is 0.0286 % of ANNNNAAN 8-mers in the assay with POU1 (OCT1 POU domain), 0.0363 % of ANNNNAAN 8-mers with POU2 (OCT2 POU domain), 0.0207 % of ANNNNAAN 8-mers in assay [1] and 0.0256 % of ANNNNAAN 8-mers in assay [2].

Take ATGTGAAT: the binding signal with POU1 (OCT1 POU domain) was 0.138 % of ANNNNAAN 8-mers; in the assay with POU2 (OCT2 POU domain) it was 0.158 % of ANNNNAAN 8-mers; in assay [1] it was 0.0921 % of ANNNNAAN 8-mers; in assay [2], 0.134 % of ANNNNAAN 8-mers.

With AGTTAAAC, the binding signal with POU1 (OCT1 POU domain) is 0.0461 % of ANNNNAAN 8-mers; with POU2 (OCT2 POU domain), 0.0593 % of ANNNNAAN 8-mers; in assay [1], 0.0499 % of ANNNNAAN 8-mers; in assay [2] it was 0.0553 % of ANNNNAAN 8-mers.

For AGCCTAAC, the binding signal in the assay with POU1 (OCT1 POU domain) was 0.0153 % of ANNNNAAN 8-mers; with POU2 (OCT2 POU domain), 0.0144 % of ANNNNAAN 8-mers; in assay [1] it was 0.0109 % of ANNNNAAN 8-mers; in assay [2], 0.0157 % of ANNNNAAN 8-mers.

On to AGGCCAAC, for which the binding signal in the assay with POU1 (OCT1 POU domain) was 0.0107 % of ANNNNAAN 8-mers; in the assay with POU2 (OCT2 POU domain), 0.0115 % of ANNNNAAN 8-mers; in assay [1] it was 0.0113 % of ANNNNAAN 8-mers; in assay [2], 0.0157 % of ANNNNAAN 8-mers.

The values above are taken from PMC10812921, “Transcriptional Coactivator BOB1 (OBF1, OCA-B) Modulates the Specificity of DNA Recognition by the POU-Domain Factors OCT1 and OCT2 in a Monomeric Configuration”.
